For 97 molecules, inhibition results are on record in PubChem BioAssay AID1850 (Southern Research Specialized Biocontainment Screening …, 2009).

In all, about 310,000 compounds went through this assay and about 1,000 (0.32%) were called active. Not all results are given here. Results with a measured potency or affinity are listed apart. Unmarked numbers belong to inactive results. The rule behind the calls is not given here.

Usually inhibition stands for the drop in the measured response relative to a control, in per cent.

A short description of this experiment: Inhibition of PhoP regulon, Salmonella typhi GFP reporter cells, confirmation, 4 h (AID 1850).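 Note: 0% = induced wells with vehicle and 100% = uninduced wells.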 Conditions: Salmonella Typhi PhoP-promoter GFP reporter, fluorescence, at 50 µM, stronger effect = higher value.
Take `CC(=O)c1cnc(Nc2cccc(C)c2)s1`: the inhibition was -8.01%.

In the case of `Cn1c(CNC(=O)CNS(=O)(=O)c2ccc(Br)cc2)cc(=O)n(C)c1=O`, the inhibition was -1.92%.

For the molecule `CC(C)c1ccc(OCC(=O)NNC(=S)NC(=O)c2cccs2)c(Br)c1`, the inhibition was -8.98%. For the molecule `COc1ccc2oc(C(=O)OCC(=O)N(C)CC(=O)Nc3ccc(C)cc3)c(C)c2c1`, the inhibition was 6.55%.

In the case of `O=C(c1ccc([N+](=O)[O-])o1)N1CCN(Cc2ccccc2)CC1`, the inhibition is -0.17%.

Turning to `CC1CCN(C(=O)c2ccc([N+](=O)[O-])o2)CC1`, the inhibition was 5.43%. With `COc1ccc(C(=O)Nc2ccc(N3CCCC3)cc2)cc1`, the inhibition was -0.89%. `COc1ccccc1NC(=O)COc1ccc(C(=O)OCC(=O)NC(C)(C)C)cc1OC`: the inhibition is -5.27%. For `NC(N)=N/N=C/c1ccc(OCc2ccccc2)cc1`, the inhibition is 17%. Consider `COc1cc(/C=N/N=C(N)N)ccc1OCc1ccccc1Cl`, for which the inhibition is -7.28%. As for `COc1cc(/C=N/N=C(N)N)ccc1OCc1ccc(Cl)cc1`, the inhibition was 49.6%.

Take `NC(N)=N/N=C/c1ccc(Cl)cc1Cl`: the inhibition was 14.2%. As to `Clc1ccccc1COc1ccc(/C=N/n2cnnc2)cc1`, the inhibition was -10.4%.

Take `FCCCOc1ccc(/C=N/OCc2ccc(Cl)cc2Cl)cc1`: the inhibition is 14.7%. Turning to `CCCCCCCNC(=O)C1CC(=O)N(C)C(=Nc2ccc(OC)cc2)S1` (configuration not stated), the inhibition was -2.09%. Take `CCOc1cc(C(=O)OC(C)C(=O)Nc2ccc(S(N)(=O)=O)cc2)ccc1OCC(=O)N1CCOCC1` (configuration not stated): the inhibition was 8.2%. Regarding `CC(C)CN1C2CCCC1CC(NC(=O)c1ccc([N+](=O)[O-])cc1)C2` (configuration not stated), the inhibition is 3.6%. In the case of `N/C(=N\NS(=O)(=O)c1ccccc1C(F)(F)F)c1ccccn1`, the inhibition is 2.11%. Take `COc1cccc(C(=O)Nc2c3c(nc4c2CCC4)CCCC3)c1`: the inhibition is -0.613%.

Consider `CC(C)(C)C1CCC(C(=O)OCC(=O)N2CCN(C(=O)c3ccco3)CC2)CC1` (configuration not stated), for which the inhibition was -8.5%.

Consider `O=c1c(C=NCc2cccnc2)c(C(F)(F)F)[nH]n1-c1nc2ccccc2s1`, for which the inhibition is 2.08%. For the molecule `COC(=O)C1=C(C)Nc2c(c(=O)n(C)c(=O)n2C)C1c1ccc(Cl)cc1` (configuration not stated), the inhibition was 0.17%.

As to `CC(=O)c1sc(-c2ccccn2)nc1C`, the inhibition is 3.14%. For the molecule `N=c1ccn2c(n1)O[C@H]1[C@@H](CO)[C@H](O)O[C@H]12`, the inhibition is 2.95%. Turning to `CCOC(=O)c1cn(-c2ccc(F)c(F)c2)c2c(F)c(F)c(F)c(F)c2c1=O`, the inhibition was -9.71%.

Take `COC(=O)c1ccc(C)c(NC(=S)NCc2ccc(Cl)cc2)c1`: the inhibition was -7.26%.

On to `COC(=O)c1cc(NC(=S)NCc2ccc(Cl)cc2)cc(C(=O)OC)c1`, for which the inhibition is -2.32%.

For `O=C(Nc1ccccc1)O/N=C(\c1ccccc1)c1ccccn1`, the inhibition is -16.2%. `Cc1cccc[n+]1CC(=O)Nc1ccc([N+](=O)[O-])cc1`: the inhibition was 1.95%. In the case of `Cc1ccc[n+](CC(=O)Nc2ccc([N+](=O)[O-])cc2)c1`, the inhibition is 6.66%. As for `N#Cc1ccccc1NC(=O)CSc1nnc(-c2ccccc2)n1-c1ccccc1`, the inhibition is 0.92%. Regarding `COc1ccc2c(c1OC)C(=O)N(c1ccc(O)cc1)C2=O`, the inhibition was -3.53%.

Take `COc1ccc2c(c1OC)C(=O)N(c1ccccc1)C2=O`: the inhibition was 9.99%.

Consider `CCN(C(=S)NCc1ccccc1)c1ccccc1`, for which the inhibition is -2.51%. Regarding `Cc1c(NC(=O)C(=O)/C=C(\O)c2ccc(Cl)cc2)c(=O)n(-c2ccccc2)n1C`, the inhibition is -8.97%. The figure for `Cc1cc(C)nc(N/N=C/c2ccccc2)n1` is -1.28%.

On to `Cc1ccc(/C=N/NC(=O)c2cccs2)s1`, for which the inhibition was -3.78%. Turning to `O=C(N/N=C/c1ccccn1)c1ccco1`, the inhibition is 8.62%. The figure for `O=C(N/N=C/c1ccc(Br)s1)c1cccs1` is 5.12%. On to `O=C(N/N=C/c1ccccn1)c1ccncc1`, for which the inhibition is 10.1%. For `O=C(N/N=C/c1ccccn1)c1ccc(Br)cc1`, the inhibition is 8.46%. Take `O=C(N/N=C/c1ccncc1)c1cccs1`: the inhibition was -16.1%. As for `CC(C)NC(=O)NC(=O)COC(=O)CCOc1ccccc1`, the inhibition is 1.53%. For the molecule `O=C(CC1(CC2=NS(=O)(=O)c3ccccc3N2)CCCC1)NCCc1ccccc1`, the inhibition is -20.4%. As for `O=C(NCC1CC1)c1cc(-c2ccccc2)nn1CC1CC(c2cccc([N+](=O)[O-])c2)=NO1` (configuration not stated), the inhibition is 4.4%.

With `Cc1ccc(Cl)cc1N1CCN(S(=O)(=O)c2c(C)[nH]c(=O)[nH]c2=O)CC1`, the inhibition was 8.84%. The figure for `CCn1cc(C(=O)O)c(=O)c2cc(F)c(N3CCN(C(=S)NC(=O)c4c(OC)cccc4OC)CC3)cc21` is 3.3%. On to `C=CCNC(=S)N1CCN(c2cc3c(cc2F)c(=O)c(C(=O)O)cn3CC)CC1`, for which the inhibition was -3.14%. Take `Cn1nnnc1SCC(=O)NCCCc1ccccc1`: the inhibition is 0.19%.

On to `Cc1cccc(NC(=O)COC(=O)Cc2c[nH]c3ccccc23)c1C`, for which the inhibition is -3.69%. In the case of `O=C(NC(=S)NCc1cccnc1)c1cc(Br)ccc1Cl`, the inhibition was -7.31%.

As to `O=C(COc1ncnc2ccccc12)NCC1CCCO1` (configuration not stated), the inhibition is 7.4%. In the case of `Cc1cc(S(=O)(=O)Nc2cccc([N+](=O)[O-])c2)c(C)s1` it was -6.89%. Consider `O=C(NNS(=O)(=O)c1ccccc1[N+](=O)[O-])c1cccc([N+](=O)[O-])c1`, for which the inhibition was -5.01%. The figure for `Cc1occc1C(=O)NC(C)C12CC3CC(CC(C3)C1)C2` (configuration not stated) is 2.3%; for `CCC1(CC)Cc2ccccc2C(CC(=O)N2CCOCC2)=N1` it is -0.09%. Take `COc1ccc(/C=C/C(=O)c2cc(Cl)cc(Cl)c2O)c(OC)c1`: the inhibition is 1.28%. Regarding `Cc1ccc(C(C[N+](=O)[O-])c2c(-c3ccccc3O)[nH][nH]c2=O)cc1` (configuration not stated), the inhibition was 3.54%. Turning to `O=c1[nH][nH]c(-c2ccccc2O)c1C(C[N+](=O)[O-])c1ccccc1` (configuration not stated), the inhibition was 10.2%. As to `Cc1ccc2c(C)c(C(=O)Nc3cccnc3)oc2c1`, the inhibition is -1.18%. For the molecule `CCN(CC)S(=O)(=O)c1ccc(/C=C/C(=O)Nc2ccc(Br)cc2F)cc1`, the inhibition was -3.09%. Take `c1ccc(Nc2c3c(nc4ccccc24)CCC3)cc1`: the inhibition is -12.1%.

As to `CC(=O)c1ccc(Nc2c3c(nc4ccccc24)CCCC3)cc1`, the inhibition is -0.46%. As for `c1ccc2c(Nc3ccc4c(c3)OCCO4)c3c(nc2c1)CCCC3`, the inhibition is -7.16%. With `COc1ccc(Nc2c3c(nc4ccc(C)cc24)CCC3)cc1`, the inhibition is 26.7%. `N#Cc1cccc(Nc2c3c(nc4ccccc24)CCC3)c1`: the inhibition was -6.96%. For `c1ccc2c(Nc3ccc4c(c3)OCCO4)c3c(nc2c1)CCC3`, the inhibition was 19.5%. On to `Cc1ccc2nc3c(c(Nc4ccccc4)c2c1)CCC3`, for which the inhibition was 1.9%. For `COc1cc(Nc2c3c(nc4ccccc24)CCC3)cc(OC)c1OC`, the inhibition was -13.8%. For `O=C(O)C1C2CCC(C2)C1C(=O)N1CCCC1` (configuration not stated), the inhibition is 6.43%. On to `COc1ccc(S(=O)(=O)N(C)CC(=O)NCCC2=CCCCC2)cc1OC`, for which the inhibition is 9.61%. In the case of `C/C(CC(=O)Nc1ccccc1C(F)(F)F)=N\NC(=O)c1cnccn1`, the inhibition was -1.08%.

Regarding `CCCn1c(O)c(N=NC(=O)CNC(=O)Cc2ccc(OC)cc2)c2ccccc21`, the inhibition was -19.2%. As to `CCCN(CCC)S(=O)(=O)c1cccc(C(=O)N=c2sccn2C)c1`, the inhibition is -5.43%. On to `Cc1cccc(NC(=O)c2cc([N+](=O)[O-])ccc2Cl)c1O`, for which the inhibition was -4.69%. Consider `CCOc1cc(C(=O)Nc2ccc3c(c2)OCO3)ccc1OCCOc1ccccc1Cl`, for which the inhibition is -0.32%. For `CC(=O)c1cccc(Nc2c3c(nc4ccccc24)CCC3)c1`, the inhibition was 12.8%. As to `Cc1ccc2nc3c(c(Nc4cccc(O)c4)c2c1)CCC3`, the inhibition is 7.27%. Take `O=C(Cc1ccsc1)Nc1cc(F)ccc1F`: the inhibition is 3.38%. On to `O=C(COc1ccc(S(=O)(=O)N2CCCCC2)cc1Cl)N1CCOCC1`, for which the inhibition is -6.77%. The figure for `COc1ccc(Cl)cc1NC(=O)C1CC(=O)N(C2CCCCC2)C1` (configuration not stated) is -8.7%; for `O=C(COC(=O)c1ccc(Br)o1)NCCNC(=O)COC(=O)c1ccc(Br)o1` it is -1.54%; for `Cc1cc(C(=O)N2CCC(Cc3ccccc3)CC2)c(C)o1` it is -3.49%. `CCc1ccc(NC2=NCCCS2)cc1`: the inhibition is 39.5%.

In the case of `CCOc1ccc(NC2=NCCCS2)cc1`, the inhibition is -2.96%. With `CCCCC(CC)COC(=O)c1ccccc1C(=O)OCC(CC)CCCC` (configuration not stated), the inhibition is -4.54%. On to `COC(=O)[C@@H](N)CCCN=C(N)N[N+](=O)[O-]`, for which the inhibition was -16.2%. In the case of `CCOc1ccc(OCCSc2nc(N)cc(=O)[nH]2)cc1` it was 12.9%.

Turning to `C=CCNC(=O)c1cc2cccc(OC)c2oc1=O`, the inhibition is -9.75%. As for `COCC(=O)NNS(=O)(=O)c1ccccc1[N+](=O)[O-]`, the inhibition is 0.41%. `O=S(=O)(c1ccc(F)c(F)c1F)N1CCN(C(=S)NC2CC3CCC2C3)CC1` (configuration not stated): the inhibition was 3.26%. As for `Cc1c(-n2cc(C(=O)O)c(=O)c3cc(F)c(N4CCCC(O)C4)c(F)c32)c(=O)n(-c2ccccc2)n1C` (configuration not stated), the inhibition was 2.49%. For `COc1ccc(-c2noc(N3CCCC(C(=O)Nc4ccccc4F)C3)n2)cc1` (configuration not stated), the inhibition is 4.79%.

Turning to `CC1CCCN(C(=S)NCc2ccccc2)C1` (configuration not stated), the inhibition was -5.12%. As for `S=C(NC1CC2CCC1C2)N1CCN(c2cccc(Cl)c2)CC1` (configuration not stated), the inhibition was 15.8%. On to `CC1CCN(c2c(NCC3CCC(C(=O)NCc4ccccc4)CC3)c(=O)c2=O)CC1` (configuration not stated), for which the inhibition is -9.12%. The figure for `Cc1ccccc1N1C(=O)c2sc3nc4c(c(=O)n3c2C1=O)CCC4` is 0.93%.
